From PubChem BioAssay (EPA / NIEHS)
“And” between values parts separate entries of the source, which are not always exact repeats. Equal values may be shown once. Results filed as inconclusive are left out. Where a structure was tested more than once in an assay, its records may differ in their call. The source made the active and inactive calls. The calls were made as follows, unless noted: active = hit-call score of the fitted dose curve at least 0.9, where 1 is the maximum; inconclusive = response in the unintended direction; inactive = score below 0.9.

How the values were obtained:
[1] = read-out: Cytochrome P450 3A4 (Homo sapiens) (UniProt P08684); experiment: CLD_CYP3A4_24hr: CellzDirect (CLD) Gene Expression Assay for xenobiotic metabolism (CYP3A4) at 24 hours (AID 2283689)
How it was run: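 Primary human hepatocytes from two donors dosed daily with fresh compound for two days, 0.2% DMSO vehicle. CYP3A4 mRNA at 24 hr by qNPA chemiluminescence; gain-of-signal fit versus DMSO, cytotoxicity flagged by morphology.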

[2] = read-out: organic anion transporter (SLCO1B1), SLCO1B1 (gene 10599); experiment: CLD_SLCO1B1_24hr: CellzDirect (CLD) Gene Expression Assay for organic anion transporter (SLCO1B1) at 24 hours (AID 2283690)
How it was run: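 Primary human hepatocytes (two donor preparations) dosed daily for two days with chemicals at multiple concentrations, 0.2% DMSO vehicle. SLCO1B1 mRNA at 24 h measured by qNPA chemiluminescence; induction fitted relative to DMSO.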

[3] = read-out: alkyl and aryl transferase (GSTA2), GSTA2 (gene 2939); experiment: CLD_GSTA2_24hr: CellzDirect (CLD) Gene Expression Assay for alkyl and aryl transferase (GSTA2) at 24 hours (AID 2283693)
How it was run: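 Primary human hepatocytes (two donor preparations) dosed daily for two days with chemicals at multiple concentrations (vehicle 0.2% DMSO); GSTA2 mRNA at 24 h measured by qNPA chemiluminescence, gain-of-signal versus DMSO.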

[4] = read-out: ABC Transporter (ABCB1), ABCB1 (gene 5243); experiment: CLD_ABCB1_48hr: CellzDirect (CLD) Gene Expression Assay for ABC Transporter (ABCB1) at 48 hours (AID 2283695)
How it was run: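 Primary human hepatocytes from two donor preparations dosed daily on two consecutive days with 0.2% DMSO vehicle. Harvest at 48 h. ABCB1 mRNA quantified by qNPA with chemiluminescence and fitted for gain of signal versus DMSO.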

[5] = read-out: glucuronosyltransferase (UGT1A1), UGT1A1 (gene 54658); experiment: CLD_UGT1A1_24hr: CellzDirect (CLD) Gene Expression Assay for glucuronosyltransferase (UGT1A1) at 24 hours (AID 2283696)
How it was run: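 Primary human hepatocytes from two donor preparations were dosed (0.2% DMSO vehicle) and harvested at 24 h; UGT1A1 mRNA induction was quantified by chemiluminescent qNPA, fitted as gain relative to DMSO.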

[6] = read-out: Cytochrome P450 2B6 (Homo sapiens) (UniProt P20813); experiment: CLD_CYP2B6_48hr: CellzDirect (CLD) Gene Expression Assay for xenobiotic metabolism (CYP2B6) at 48 hours (AID 2283699);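 also: actives raise transcript level above DMSO so potency reflects induction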
How it was run: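 Primary human hepatocytes dosed daily for two days over multiple concentrations, 0.2% DMSO vehicle; CYP2B6 mRNA quantified at 48 h by qNPA chemiluminescence. Induction fitted as gain of signal versus DMSO; cytotoxicity annotated by morphology.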

[7] = read-out: Cytochrome P450 2C19 (Homo sapiens) (UniProt P33261); experiment: CLD_CYP2C19_48hr: CellzDirect (CLD) Gene Expression Assay for xenobiotic metabolism (CYP2C19) at 48 hours (AID 2283700);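 also: fitted upward so actives raise CYP2C19 mRNA above the 0.2% DMSO vehicle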
How it was run: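 Primary human hepatocytes (two donor preparations) dosed daily for two days, harvested at 48 h; CYP2C19 mRNA induction measured by qNPA chemiluminescence. Gain-of-signal fitted relative to 0.2% DMSO vehicle as baseline.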

[8] = read-out: Cytochrome P450 2C9 (Homo sapiens) (UniProt P11712); experiment: CLD_CYP2C9_48hr: CellzDirect (CLD) Gene Expression Assay for xenobiotic metabolism (CYP2C9) at 48 hours (AID 2283701; active = hit-call score of the fitted dose curve at least 0.9, where 1 is the maximum; inactive = score below 0.9)
How it was run: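 Primary human hepatocytes (two donor preparations) dosed daily for two days with test chemicals, 0.2% DMSO vehicle; harvested at 48 h. mRNA induction quantified by qNPA chemiluminescence, fitted for gain of signal against DMSO baseline; cytotoxicity annotated from phase-contrast morphology.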

[9] = CLD_ACTIN_48hr: CellzDirect (CLD) Gene Expression Assay for Baseline Control (Actin) at 48 hours (AID 2283702)
How it was run: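 Primary human hepatocytes (two donor preparations) dosed daily for two days with ToxCast chemicals at multiple concentrations versus 0.2% DMSO vehicle; harvested at 48 h. Actin mRNA measured as a background control by quantitative nuclease protection assay with chemiluminescence.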

[10] = read-out: xenobiotic metabolism (CYP1A2), CYP1A2 (gene 1544); experiment: CLD_CYP1A2_48hr: CellzDirect (CLD) Gene Expression Assay for xenobiotic metabolism (CYP1A2) at 48 hours (AID 2283703)
How it was run: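 Primary human hepatocytes from two donor preparations were dosed daily for two days at multiple concentrations in 0.2% DMSO vehicle. CYP1A2 mRNA was measured at 48 hours by chemiluminescent quantitative nuclease protection assay, with gain of signal fitted versus DMSO and cytotoxicity annotated from morphology.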

[11] = read-out: Broad substrate specificity ATP-binding cassette transporter ABCG2 (Homo sapiens) (UniProt Q9UNQ0); experiment: CLD_ABCG2_48hr: CellzDirect (CLD) Gene Expression Assay for ABC Transporter (ABCG2) at 48 hours (AID 2283704)
How it was run: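 Primary human hepatocytes from two donors, dosed daily for 2 days, 0.2% DMSO vehicle, several concentrations. ABCG2 mRNA at 48 h by qNPA chemiluminescence, gain fitted versus DMSO; cytotoxicity flagged by morphology.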

[12] = read-out: xenobiotic metabolism (CYP1A1), CYP1A1 (gene 1543); experiment: CLD_CYP1A1_48hr: CellzDirect (CLD) Gene Expression Assay for xenobiotic metabolism (CYP1A1) at 48 hours (AID 2283705)
How it was run: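 Primary human hepatocytes from two donors dosed daily for two days at multiple concentrations, 0.2% DMSO vehicle; CYP1A1 mRNA induction at 48 h by qNPA chemiluminescence. Cytotoxicity noted by phase-contrast morphology.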

[13] = read-out: organic anion transporter (SLCO1B1), SLCO1B1 (gene 10599); experiment: CLD_SLCO1B1_48hr: CellzDirect (CLD) Gene Expression Assay for organic anion transporter (SLCO1B1) at 48 hours (AID 2283707)
How it was run: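 Primary human hepatocytes from two donor preparations dosed daily for two days with multiple concentrations, 0.2% DMSO vehicle. SLCO1B1 mRNA at 48 h by quantitative nuclease protection assay, chemiluminescence; gain-of-signal fitted versus DMSO.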

[14] = read-out: alkyl and aryl transferase (GSTA2), GSTA2 (gene 2939); experiment: CLD_GSTA2_48hr: CellzDirect (CLD) Gene Expression Assay for alkyl and aryl transferase (GSTA2) at 48 hours (AID 2283708);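 also: active means mRNA induction above DMSO vehicle baseline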
How it was run: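 Primary human hepatocytes dosed daily for two days (0.2% DMSO vehicle), harvested at 48 h. GSTA2 mRNA induction measured by quantitative nuclease protection assay with chemiluminescent imaging, fitted for gain of signal relative to DMSO.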

[15] = read-out: glucuronosyltransferase (UGT1A1), UGT1A1 (gene 54658); experiment: CLD_UGT1A1_48hr: CellzDirect (CLD) Gene Expression Assay for glucuronosyltransferase (UGT1A1) at 48 hours (AID 2283709);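 also: actives increase expression relative to DMSO so potency refers to induction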
How it was run: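 Human primary hepatocytes dosed daily for two days (0.2% DMSO vehicle), harvested at 48 h. UGT1A1 mRNA induction measured by quantitative nuclease protection assay with chemiluminescence; gain of signal versus DMSO; cytotoxicity flagged from morphology.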

[16] = read-out: sulfotransferase (SULT2A), SULT2A1 (gene 6822); experiment: CLD_SULT2A_48hr: CellzDirect (CLD) Gene Expression Assay for sulfotransferase (SULT2A) at 48 hours (AID 2283710);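 also: hits raise SULT2A1 transcript above the 0.2% DMSO vehicle baseline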
How it was run: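 Primary human hepatocytes (two donor preparations) dosed daily for two days with chemicals at multiple concentrations, vehicle 0.2% DMSO; SULT2A1 mRNA induction at 48 h by quantitative nuclease protection assay, chemiluminescent read-out, fitted for gain of signal versus DMSO.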

[17] = read-out: HMG-CoA synthase (HMGCS2), HMGCS2 (gene 3158); experiment: CLD_HMGCS2_48hr: CellzDirect (CLD) Gene Expression Assay for HMG-CoA synthase (HMGCS2) at 48 hours (AID 2283711)
How it was run: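 Primary human hepatocytes from two donors dosed daily for two days, 0.2% DMSO vehicle. HMGCS2 mRNA measured 48 h after dosing by quantitative nuclease protection assay with chemiluminescent read-out; induction fitted relative to DMSO, cytotoxicity flagged by microscopy.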

[18] = STM_H9_OrnithineISnorm_perc: Stemina devTOX quickPredict H9 human embryonic stem cell (hESC)-based Assay for Ornithine (ORN) Metabolite Biomarker, Normalized (AID 2283712; active = hit-call score of the fitted dose curve at least 0.9, where 1 is the maximum; inactive = score below 0.9;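 also: ornithine released into spent medium during last day measured by mass spectrometry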)
How it was run: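 Undifferentiated pluripotent H9 hESCs were exposed to compound for 72h, with media and compound replaced every 24h. Ornithine in final 24-h conditioned media was measured by UPLC-HRMS, normalized to 13C-labeled spike-in standard and to median 0.1% DMSO control.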

[19] = STM_H9_CystineISnorm_perc: Stemina devTOX quickPredict H9 human embryonic stem cell (hESC)-based Assay for Cystine (CYSS) Metabolite Biomarker, Normalized (AID 2283713; active = hit-call score of the fitted dose curve at least 0.9, where 1 is the maximum; inactive = score below 0.9)
How it was run: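 Undifferentiated H9 hESCs were exposed to compound for 72h, with medium and compound replaced every 24h. Final-24h conditioned medium was deproteinized and analyzed by UPLC-HRMS. Cystine EIC area was normalized to spiked C13 standard and 0.1% DMSO median.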

[20] = CEETOX_H295R_MTT_cell_viability: Viability Assessment in the CeeTox HT-H295R MTT Assay (AID 2283718; active = hit-call score of the fitted dose curve at least 0.9, where 1 is the maximum; inactive = score below 0.9;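 as to AC50: curve fitted both ways so AC50 may mark viability loss or gain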)
How it was run: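 MTT reduction (0.5 mg/ml, 4 h at 37 C; absorbance at 570 and 650 nm) gave viability as background-corrected percent change versus controls. H295R cells had 48 h forskolin (10 uM) prestimulation, then 48 h chemical exposure at 0.1% DMSO.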

Measured: AC50

Broad substrate specificity ATP-binding cassette transporter ABCG2 (Homo sapiens), sequence (Q9UNQ0 whole entry, looked up): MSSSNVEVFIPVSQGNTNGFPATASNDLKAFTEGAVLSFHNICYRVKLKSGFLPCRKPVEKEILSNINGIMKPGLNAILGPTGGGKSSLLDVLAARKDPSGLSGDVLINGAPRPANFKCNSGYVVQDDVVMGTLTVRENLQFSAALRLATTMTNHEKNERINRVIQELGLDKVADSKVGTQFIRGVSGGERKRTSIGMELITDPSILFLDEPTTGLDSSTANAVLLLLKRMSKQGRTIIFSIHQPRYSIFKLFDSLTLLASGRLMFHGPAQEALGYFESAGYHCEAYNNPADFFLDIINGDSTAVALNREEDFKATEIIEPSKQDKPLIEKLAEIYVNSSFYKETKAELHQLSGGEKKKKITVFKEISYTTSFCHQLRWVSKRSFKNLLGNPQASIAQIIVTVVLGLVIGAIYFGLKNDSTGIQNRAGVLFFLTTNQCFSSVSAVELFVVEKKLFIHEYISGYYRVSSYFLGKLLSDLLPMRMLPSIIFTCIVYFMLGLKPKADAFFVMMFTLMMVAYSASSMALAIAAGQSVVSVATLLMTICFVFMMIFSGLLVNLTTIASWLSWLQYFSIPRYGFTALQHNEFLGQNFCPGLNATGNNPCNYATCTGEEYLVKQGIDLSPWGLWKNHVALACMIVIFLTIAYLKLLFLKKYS
Cytochrome P450 2C19 (Homo sapiens), sequence (P33261 whole entry, looked up): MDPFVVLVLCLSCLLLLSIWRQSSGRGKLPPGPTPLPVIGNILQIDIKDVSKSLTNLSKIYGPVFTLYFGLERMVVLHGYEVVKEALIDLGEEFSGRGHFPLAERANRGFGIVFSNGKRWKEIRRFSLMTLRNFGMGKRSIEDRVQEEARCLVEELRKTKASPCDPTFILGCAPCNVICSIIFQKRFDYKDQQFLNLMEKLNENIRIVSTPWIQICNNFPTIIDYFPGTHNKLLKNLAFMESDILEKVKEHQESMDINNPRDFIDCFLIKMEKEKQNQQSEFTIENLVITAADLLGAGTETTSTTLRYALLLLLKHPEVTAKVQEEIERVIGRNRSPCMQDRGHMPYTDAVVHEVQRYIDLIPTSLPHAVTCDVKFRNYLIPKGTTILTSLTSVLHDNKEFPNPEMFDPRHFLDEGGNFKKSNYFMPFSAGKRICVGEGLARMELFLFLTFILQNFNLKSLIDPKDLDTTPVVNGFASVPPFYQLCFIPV
Cytochrome P450 3A4 (Homo sapiens), sequence (P08684 whole entry, looked up): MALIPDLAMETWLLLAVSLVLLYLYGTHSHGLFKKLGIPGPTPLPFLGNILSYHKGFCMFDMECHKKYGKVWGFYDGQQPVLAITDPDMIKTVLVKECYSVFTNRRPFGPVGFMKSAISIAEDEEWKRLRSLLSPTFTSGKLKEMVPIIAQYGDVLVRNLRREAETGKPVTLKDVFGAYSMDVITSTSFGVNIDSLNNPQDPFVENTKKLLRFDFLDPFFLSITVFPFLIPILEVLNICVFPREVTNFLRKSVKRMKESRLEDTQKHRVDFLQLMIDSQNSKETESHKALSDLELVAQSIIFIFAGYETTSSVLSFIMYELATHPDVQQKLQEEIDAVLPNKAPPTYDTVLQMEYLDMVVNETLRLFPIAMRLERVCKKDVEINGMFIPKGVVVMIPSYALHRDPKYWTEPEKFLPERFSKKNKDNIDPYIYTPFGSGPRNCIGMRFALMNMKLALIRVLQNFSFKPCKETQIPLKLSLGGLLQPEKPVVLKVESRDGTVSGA

CC(C)(C)c1ccc(CSc2cnn(C(C)(C)C)c(=O)c2Cl)cc1
active: [1] 39.3 µM | [18] 0.0663 µM | [19] 0.171 µM
not listed: [20]
inactive: all other assays above

C=CC1(C)OC(=O)N(c2cc(Cl)cc(Cl)c2)C1=O (stereo unspecified)
active: [10] 0.966 µM
not listed: [3] | [6] | [8] | [9] | [13] | [17]
inactive: all other assays above

CCOC(=O)CC(SP(=S)(OC)OC)C(=O)OCC (stereo unspecified)
active: [10] 5.39 µM | [18] 76.9 µM | [19] 86.9 µM
not listed: [7] | [8] | [12] | [13] | [17]
inactive: all other assays above

O=C(O)c1nc(Cl)ccc1Cl
active: [10] 7.28 µM | [12] 4.17 µM
not listed: [4] | [5] | [6] | [9] | [18] | [19] | [20]
inactive: all other assays above

COc1nc(C)nc(NC(=O)NS(=O)(=O)c2ccccc2CCC(F)(F)F)n1
active: [1] 36.7 µM and 5.29 µM | [10] 8.01 µM
inactive: [1] | [2] | [3] | [4] | [5] | [8] | [9] | [10] | [11] | [12] | [13] | [14] | [15] | [16] | [17]

C#CCOS(=O)OC1CCCCC1Oc1ccc(C(C)(C)C)cc1 (stereo unspecified)
active: [1] 1.89 µM | [10] 3.47 µM | [18] 3.33 µM | [19] 2.42 µM
not listed: [6] | [7] | [9] | [13] | [15] | [20]
inactive: all other assays above

Cc1c(F)c(F)c(COC(=O)C2C(/C=C(\Cl)C(F)(F)F)C2(C)C)c(F)c1F (stereo unspecified)
active: [1] 5.74 µM | [10] 4.46 µM | [12] 20 µM
not listed: [6] | [7] | [8] | [13] | [17] | [18] | [19]
inactive: all other assays above

CC(C)C1(C)N=C(c2nc3ccccc3cc2C(=O)O)NC1=O (stereo unspecified)
not listed: [6] | [7] | [8] | [13] | [17] | [18] | [19] | [20]
inactive: all other assays above

Oc1ccccc1-c1ccccc1
active: [10] 9.96 µM
not listed: [4] | [6] | [8] | [9] | [12] | [17] | [18] | [19]
inactive: all other assays above

CCOc1cc(Oc2ccc(C(F)(F)F)cc2Cl)ccc1[N+](=O)[O-]
inactive: [2] | [4] | [5] | [7] | [11] | [14] | [16] | [20]
active: [1] 20 µM | [10] 0.845 µM | [12] 1.01 µM | [15] 5.41 µM

O=C(Nc1ccccc1)Nc1ccnc(Cl)c1
inactive: [1] | [2] | [5] | [11] | [16]
active: [10] 7.3 µM | [12] 10.8 µM | [15] 6.7 µM

CC1COC(Cn2cncn2)(c2ccc(Oc3ccc(Cl)cc3)cc2Cl)O1 (stereo unspecified)
active: [1] 1.9 µM | [10] 0.397 µM | [12] 2 µM | [18] 3.93 µM | [19] 2.87 µM | [20] 74.9 nM
not listed: [6] | [8] | [13]
inactive: all other assays above
